Compound activity from PubChem.
IL-1B inflam inh: inhibitors of inflammasome signaling (IL-1 beta secretion); AID 743279; activity change, % at 57.5 µM; THP-1 LPS/ATP IL-1B secretion, AlphaLISA, 16 h; hits give low values; 360,000 tested, 4.7% active; in the data active = activity change below about -50%; inconclusive = mostly about -30% to -49%
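THP-1 cells pretreated 1 hr with compounds (up to 57.5 uM final), then stimulated with LPS (250 ng/mL final) plus ATP (1.25 mM final); secreted IL-1B measured by AlphaLISA after 16 hr, decreased signal indicating inhibition.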
TDP1 cell CPT: DT40-hTDP1 cell growth loss with CPT. chicken DT40 Tdp1-/-;hTDP1 cells + 20 nM CPT, ATP luminescence, 48 h. Potency, µM (highest dose often 46.2 µM), for inactives: at the highest dose activity change, negative = growth inhibition, most hits filed as inhibitors. 420,000 tested, 12% active. AID 686979; also: potency is read from the fitted curve at half-maximal effect; nearly all actives have a fitted effect of over 55% in size
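Chicken DT40 Tdp1-/- cells complemented with human TDP1, 400 cells/well, exposed to compounds plus 20 nM camptothecin for at least 48 h at 37 C; viability read as ATP content by CellTiter-Glo luminescence.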
HT1080NT lethal: kills 2HG-producing HT-1080-NT fibrosarcoma cells | AID 686970 | 360,000 tested, 1.6% active | Potency, µM (series often up to 46.1 µM), for inactives: top-dose activity, negative = less viability, hits mostly cytotoxic | HT-1080-NT fibrosarcoma viability, CellTiter-Glo ATP luminescence, 48 h;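 also: NT is the 2HG producing partner of a matched IDH1 knockdown line; potency is read from the fitted curve at half-maximal effect; 0% = DMSO-treated cells and -100% = media-only wells without cells; nearly all actives have a fitted effect of over 55% in size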
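750 cells/well, RPMI + 5% FBS; 2 h settle, compound pin-transfer, 48 h at 37 degrees C. CellTiter-Glo 10 min RT, luminescence. Normalized to DMSO and media-only wells.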
HT1080 IDH1KD tx: HT-1080 IDH1 knockdown cell toxicity (counter line) | HT-1080 IDH1 knockdown viability, ATP luminescence, 48 h | 360,000 tested, 2% active | Potency, µM (doses to about 46.1 µM), inactives show top-dose activity, negative = toxicity, hits mostly cytotoxic;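 also: potency is read from the fitted curve at half-maximal effect; 0% = DMSO wells and -100% = cell-free medium wells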
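% activity derives from luminescence (CellTiter-Glo), normalised to DMSO and no-cell wells. HT-1080-IDH1KD cells, 750/well, had 48 h compound exposure at 37 °C.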
DT40 TDP1 no CPT: qHTS for Inhibitors of human tyrosyl-DNA phosphodiesterase 1 (TDP1): qHTS in cells in absence of CPT; DT40 Tdp1-/- hTDP1 cells, no CPT, ATP luminescence, 48 h; Potency, µM (highest dose often 46.2 µM), for inactives: top-dose activity change, negative = growth inhibition, actives largely listed as inhibitors; 420,000 tested, 15% active; also: potency is read from the fitted curve at half-maximal effect; nearly all actives have a fitted effect of over 55% in size
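Chicken DT40 Tdp1-/- cells complemented with human TDP1, screened without camptothecin (DMSO vehicle only), 400 cells/well. Compounds pin-transferred, cells incubated at 37 °C for at least 48 hr. Growth read as ATP-dependent luminescence (CellTiter-Glo, 30 min at RT).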
* marks the source's active call; other numbers are inactive results; u = inconclusive; x = not tested or not shown; [ ] = remark or other dose. An excerpt weighted towards active compounds, which were near 19% of everything screened. Unless noted, calls follow the shape of the dose curve; as a rule, active = well fitted curve in the direction sought with a large enough effect; inconclusive = small, poorly fitted or top-dose-only effect, or another doubt; inactive = no such curve, though single readings can be large; an effect the other way counts as inactive or inconclusive. Unless noted, % is scaled to controls: 0 for no effect and ±100 for the full control effect.

SMILES	IL-1B inflam inh	TDP1 cell CPT	HT1080NT lethal	HT1080 IDH1KD tx	DT40 TDP1 no CPT
Cc1cccc(N2CCN(CCCNc3ncnc4onc(-c5ccc(Cl)cc5)c34)CC2C)c1 (centres undefined)	x	u	x	x	21µM*
CC(C)NC(=O)C1C(c2ccccc2)=Nc2ccccc2N1C(=O)c1cc(Cl)cc(Cl)c1 (centres undefined)	1	23µM*	16µM*	16µM*	u
Cc1ccc(C(=O)NCCC(=O)N2CCCC2)cc1	-7	19%	-2%	-4%	0%
Cc1c(C(=O)NCC2CC2)sc2ncnc(NCCN3CCCCC3)c12	x	-3%	x	x	-20%
O=C(CSc1nccc(=O)[nH]1)Nc1cc(C(F)(F)F)ccc1N1CCOCC1	20	-11%	-3%	-1%	-10%
Cc1ccc(C)c(N2CCN(C(=O)C3CCN(c4nc(C)cc(C)n4)CC3)CC2)c1	-8	15µM*	u	u	12µM*
Cc1cc(C)c(NC(=O)/C(=C/c2ccccc2)c2ccccc2)c(C)c1	0	23µM*	-21%	2%	21µM*
CCOc1ccccc1CNC(=O)CCCN1C(=O)COc2ccc(C)cc21	x	u	x	x	18µM*
COc1ccc(-c2cnnc(N/N=C/c3c(C)nn(-c4ccccc4)c3Cl)n2)cc1	-3	3.7µM*	10%	u	5.2µM*
CCOC(=O)c1ccccc1NC(=O)CN(c1ccccc1OC)S(=O)(=O)c1ccc(C)cc1	x	u	x	x	12µM*
O=S(=O)(Nc1ccccc1C(F)(F)F)c1ccc(N2CCCCS2(=O)=O)cc1	x	-21%	x	x	-17%
CC(C)Cc1nnc(NC(=O)C2CCN(C(=O)c3ccc(F)cc3)CC2)s1	3	-21%	18%	14%	-15%
CC(C)N(Cc1nc(-c2ccc(Cl)cc2)no1)C(=O)c1cccs1	-5	-22%	-11%	u	u
CC(=O)c1cc(C#N)c(Oc2ccc(Cl)cc2Cl)nc1C	20	9%	-2%	-11%	-3%
CCn1cnc2cc(NCc3nc4ccccc4n3Cc3ccccc3)ccc21	-13	15µM*	-22%	-12%	u
O=c1ccc2ccc(O)cc2o1	44	-20%	0%	u	-30%
COc1ccc(CNC(=O)c2cnc3ccc(C)cn3c2=O)cc1	x	-1%	x	x	-5%
C[n+]1c(/C=C/c2ccc3c(c2)OCO3)ccc2ccccc21	-22	13%	14%	7%	2%
COc1cc2c(C(=O)N3CCN(c4cccc(Cl)c4)CC3)cn(C)c(=O)c2cc1OC	2	5.2µM*	u	12µM*	3.7µM*
CC(=O)c1ccc(NC(=O)CN(C)S(=O)(=O)c2cc3c(cc2Cl)NC(=O)CO3)cc1	x	-16%	x	x	u
CC(C)(C)OC(=O)N1CCC[C@H]1C(=O)OCC(=O)Nc1cc(S(C)(=O)=O)ccc1Cl	9	u	6%	11%	-10%
CN(Cc1ccccc1)C(=O)c1cccc(NC(=O)Cc2cccc(NC(=O)C3CCN(C(=O)C4CC4)CC3)c2)c1	-5	u	-6%	0%	u
CC(C)CNC(=O)NC(=O)COC(=O)c1ccccc1Sc1ccc(C(F)(F)F)cc1[N+](=O)[O-]	49	29µM*	-6%	-2%	u
Cc1ccc2c(c1)C(O)(C1COC(C)(C)CC1=O)C(=O)N2C (centres undefined)	40	5.2µM*	14%	23%	3.3µM*
O=C(NCCSc1ccccc1)c1ccc(CN2CCOCC2)cc1	46	-12%	-1%	-2%	-26%
CC1(C(=O)NCc2cccnc2)Cc2c(-c3cccc(C(F)(F)F)c3)ccnc2O1 (centres undefined)	68	23µM*	u	u	21µM*
C[C@H]1CN([C@@H](C)CO)S(=O)(=O)c2ccc(Br)cc2O[C@H]1CN(C)C(=O)CCN1CCCCC1	10	14%	6%	5%	14%
